Measured values taken from PubChem BioAssay (Tox21).
Records with an inconclusive call do not appear. The source made the active and inactive calls. Unless noted, the call rests on the fitted dose curve.

Experiments:
[1] = qHTS assay to identify small molecule agonists of the peroxisome proliferator-activated receptor delta (PPARd) signaling pathway - cell viability counter screen (AID 743211; active means well fitted curve in the direction sought with a large enough effect in the repeat runs; an effect the other way counts as inactive or inconclusive; further: on the % scale 0 is the no-effect control and ±100 the full control effect; nearly all actives have a fitted effect of over 55% in size)
How it was run: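 PPARd-bla HEK293H cells (3000/well) were pre-incubated 5 h at 37 C, then exposed to compound for 17 h at 37 C. After 2 h with LiveBLAzer substrate, CellTiter-Glo was added to the same wells; luminescence read after 30 min at room temperature.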

[2] = qHTS assay to identify small molecule antagonists of the peroxisome proliferator-activated receptor delta (PPARd) signaling pathway - cell viability counter screen (AID 743213; active means well fitted curve in the direction sought with a large enough effect in the repeat runs; an effect the other way counts as inactive or inconclusive; further: on the % scale 0 is the no-effect control and ±100 the full control effect; nearly all actives have a fitted effect of over 50% in size)
How it was run: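 HEK293H cells with the PPARd UAS-bla reporter, co-treated 17 h at 37 C with compounds and L165041 (300 nM final), were lysed with CellTiter-Glo. Luminescence indicated viable cell content.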

[3] = molecular target: Peroxisome proliferator-activated receptor delta (Homo sapiens) (UniProt Q03181); experiment: qHTS assay to identify small molecule antagonists of the peroxisome proliferator-activated receptor delta (PPARd) signaling pathway (AID 743215; active means well fitted inhibition curve with a large enough effect in the signal ratio in the repeat runs, not every such curve was filed as active; the % refers to the signal ratio;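 further: cells stimulated with agonist L165041 at 300 nM final during compound exposure; series mostly up to about 62 µM; on the % scale 0 is the no-effect control and ±100 the full control effect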)
How it was run: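 Screen format: qHTS, antagonist mode. HEK293H PPARd-bla cells received compound and 300 nM L165041 (final), 17 h, 37 C. Beta-lactamase detected via FRET substrate fluorescence, 2 h, room temperature.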

[4] = molecular target: Bile acid receptor (Homo sapiens) (UniProt Q96RI1); experiment: qHTS assay to identify small molecule antagonists of the farnesoid-X-receptor (FXR) signaling pathway (AID 743217; active means well fitted inhibition curve with a large enough effect in the signal ratio in the repeat runs, not every such curve was filed as active; the % refers to the signal ratio; further: on the % scale 0 is the no-effect control and ±100 the full control effect)
How it was run: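 Quantitative HTS, beta-lactamase reporter format: FXR-UAS-bla HEK 293T cells co-treated 16 h at 37 °C with compounds and 50 uM final chenodeoxycholic acid, then read by B/G FRET fluorescence.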

[5] = qHTS assay to identify small molecule agonists of the farnesoid-X-receptor (FXR) signaling pathway - cell viability counter screen (AID 743218; active means well fitted curve in the direction sought with a large enough effect in the repeat runs; an effect the other way counts as inactive or inconclusive; further: on the % scale 0 is the no-effect control and ±100 the full control effect; nearly all actives have a fitted effect of over 45% in size)
How it was run: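 Same-well cytotoxicity check on FXR-UAS-bla HEK 293T cells: 5 h attachment, 16 h compound at 37 C, CellTiter-Glo luminescence read at room temperature after 30 min.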

[6] = molecular target: Bile acid receptor (Homo sapiens) (UniProt Q96RI1); experiment: qHTS assay to identify small molecule agonists of the farnesoid-X-receptor (FXR) signaling pathway (AID 743220; active means well fitted activation curve with a large enough effect in the signal ratio in the repeat runs, not every such curve was filed as active; the % refers to the signal ratio; further: on the % scale 0 is the no-effect control and ±100 the full control effect)
How it was run: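 FXR-UAS-bla HEK 293T cells carrying a UAS-driven beta-lactamase reporter were plated for 5 h at 37C/5% CO2, then exposed to DMSO-dissolved Tox21 10K compounds for 16 h at 37C. A LiveBLAzer B/G FRET substrate was loaded for 2 h at room temperature before fluorescence reading.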

[7] = qHTS assay to identify small molecule antagonists of the farnesoid-X-receptor (FXR) signaling pathway - cell viability counter screen (AID 743221; active means well fitted cell-killing curve with a large enough effect in the repeat runs, not every such curve was filed as active; further: on the % scale 0 is the no-effect control and ±100 the full control effect; nearly all actives have a fitted effect of over 50% in size)
How it was run: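 GeneBLAzer FXR-UAS-bla HEK 293T cells, compound plus chenodeoxycholic acid (50 uM final), 16 h at 37 C. CellTiter-Glo added to the same wells after the beta-lactamase read; luminescence read after 30 min at room temperature as viability.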

[8] = molecular target: Vitamin D3 receptor (Homo sapiens) (UniProt P11473); experiment: qHTS assay to identify small molecule agonists of the vitamin D receptor (VDR) signaling pathway (AID 743222); further: on the % scale 0 is the no-effect control and ±100 the full control effect
How it was run: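 Using LiveBLAzer B/G FRET detection, agonism was scored in VDR-bla cells exposed overnight (16 h, 37C) to DMSO-dissolved compounds; substrate incubation was 2 h at room temperature.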

[9] = molecular target: Vitamin D3 receptor (Homo sapiens) (UniProt P11473); experiment: qHTS assay to identify small molecule antagonists of the vitamin D receptor (VDR) signaling pathway (AID 743223; active means well fitted inhibition curve with a large enough effect in the signal ratio in the repeat runs, not every such curve was filed as active; the % refers to the signal ratio; further: on the % scale 0 is the no-effect control and ±100 the full control effect)
How it was run: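 VDR-bla cells were treated with compound plus 3 nM final 1alpha,25-dihydroxyvitamin D3 for 16 h at 37C. Beta-lactamase reporter read by B/G FRET substrate fluorescence after 2 h at room temperature. qHTS format.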

[10] = qHTS assay to identify small molecule agonists of the vitamin D receptor (VDR) signaling pathway - cell viability counter screen (AID 743224; active means well fitted curve in the direction sought with a large enough effect in the repeat runs; an effect the other way counts as inactive or inconclusive; further: series mostly up to about 63 µM; on the % scale 0 is the no-effect control and ±100 the full control effect; nearly all actives have a fitted effect of over 50% in size)
How it was run: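 Counter screen for cytotoxicity: VDR-bla cells at 2,000 cells/well, 16 h compound exposure, then CellTiter-Glo luminescence after the beta-lactamase measurement.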

[11] = qHTS assay to identify small molecule antagonists of the vitamin D receptor (VDR) signaling pathway - cell viability counter screen (AID 743225; active means well fitted curve in the direction sought with a large enough effect in the repeat runs; an effect the other way counts as inactive or inconclusive; further: on the % scale 0 is the no-effect control and ±100 the full control effect; nearly all actives have a fitted effect of over 50% in size)
How it was run: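 VDR-UAS-bla HEK 293T cells were plated and incubated 4 h at 37C, then dosed with compound plus 3 nM (final) 1-alpha,25-dihydroxyvitamin D3 for 16 h. After the 2 h beta-lactamase read, viability in the same wells was read as CellTiter-Glo luminescence after 30 min at room temperature.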

[12] = qHTS assay to identify small molecule agonists of the NFkB signaling pathway - cell viability counter screen (AID 1159515); further: series mostly up to about 61 µM; on the % scale 0 is the no-effect control and ±100 the full control effect; nearly all actives have a fitted effect of over 55% in size
How it was run: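 Counter screen run alongside the NFkB-bla agonist assay: ME-180 reporter cells exposed to compounds for 5 hr, then lysed with CellTiter-Glo in the same wells. Luminescence, read after 30 min, reflects viable cells.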

[13] = qHTS assay to identify small molecule agonists of the endoplasmic reticulum stress response signaling pathway (AID 1159516; active means well fitted activation curve with a large enough effect in the signal ratio in the repeat runs, not every such curve was filed as active; the % refers to the signal ratio; further: on the % scale 0 is the no-effect control and ±100 the full control effect)
How it was run: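 For this screen, HeLa cells stably carrying beta-lactamase under the ER stress response element received test compounds, positive controls or DMSO for 5 hr at 37 C; B/G FRET substrate was then added and dual-wavelength emission recorded.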

[14] = qHTS assay to identify small molecule agonists of the endoplasmic reticulum stress response signaling pathway - cell viability counter screen (AID 1159517)
How it was run: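 Cytotoxicity of test compounds toward ESRE-bla HeLa cells was assessed after 5 hr exposure. The luminescent CellTiter-Glo signal was measured 30 min after reagent addition.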

[15] = qHTS assay to identify small molecule antagonists of the retinoid-related orphan receptor gamma (ROR-gamma) signaling pathway - cell viability counter screen (AID 1159520; active means well fitted curve in the direction sought with a large enough effect in the repeat runs; an effect the other way counts as inactive or inconclusive)
How it was run: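 Tet-on ROR gamma CHO cells (1,000/well) were plated 4 hr, given compounds in DMSO for 2 hr at 37 C, then induced with 1 uM final doxycycline for 16 hr. Viability was read as ATP by CellTiter-Glo luminescence after 30 min.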

[16] = molecular target: Nuclear receptor ROR-gamma (Homo sapiens) (UniProt P51449); experiment: qHTS assay to identify small molecule antagonists of the retinoid-related orphan receptor gamma (ROR-gamma) signaling pathway (AID 1159521; active means well fitted curve in the direction sought with a large enough effect in the repeat runs; an effect the other way counts as inactive or inconclusive)
How it was run: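 Tet-on ROR-gamma CHO cells with ROR response element-luciferase reporter; compounds added 2 hr before 1 uM doxycycline induction, then 16 hr at 37 C. Antagonism scored as decreased ONE-Glo luminescence.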

[17] = qHTS assay to identify small molecule agonists of the AP-1 signaling pathway - cell viability counter screen (AID 1159525); further: nearly all actives have a fitted effect of over 55% in size
How it was run: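 Each titration point was normalised to DMSO and tetra n-octyl ammonium bromide controls. The read was Cell Titer Glo luminescence after 30 min at RT, following 5 h compound exposure of ME-180 AP-1-bla cells at 37 °C.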

[18] = qHTS assay to identify small molecule agonists of the AP-1 signaling pathway (AID 1159526); further: on the % scale 0 is the no-effect control and ±100 the full control effect
[19] = molecular target: Retinoic acid receptor RXR-alpha (Homo sapiens) (UniProt P19793); experiment: qHTS assay to identify small molecule agonists of the RXR signaling pathway (AID 1159527); further: on the % scale 0 is the no-effect control and ±100 the full control effect; nearly all actives have a fitted effect of over 35% in size
How it was run: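 GeneBLAzer RXR-alpha-UAS-bla HEK 293T cells in 2% charcoal-stripped FBS medium were exposed to compounds for 16 hr at 37 C in agonist mode. Beta-lactamase reporter read as 460/530 nm FRET ratio after 2 hr substrate loading.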

[20] = molecular target: Peroxisome proliferator-activated receptor delta (Homo sapiens) (UniProt Q03181); experiment: qHTS assay to identify small molecule agonists of the peroxisome proliferator-activated receptor delta (PPARd) signaling pathway (AID 743212)
How it was run: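 Beta-lactamase reporter read by fluorescence (LiveBLAzer B/G FRET, 2 h, room temperature). Test agents, in DMSO, incubated at 37 C with PPARd-bla HEK293H cells.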

Sequence of Vitamin D3 receptor (Homo sapiens) (P11473 whole entry, looked up): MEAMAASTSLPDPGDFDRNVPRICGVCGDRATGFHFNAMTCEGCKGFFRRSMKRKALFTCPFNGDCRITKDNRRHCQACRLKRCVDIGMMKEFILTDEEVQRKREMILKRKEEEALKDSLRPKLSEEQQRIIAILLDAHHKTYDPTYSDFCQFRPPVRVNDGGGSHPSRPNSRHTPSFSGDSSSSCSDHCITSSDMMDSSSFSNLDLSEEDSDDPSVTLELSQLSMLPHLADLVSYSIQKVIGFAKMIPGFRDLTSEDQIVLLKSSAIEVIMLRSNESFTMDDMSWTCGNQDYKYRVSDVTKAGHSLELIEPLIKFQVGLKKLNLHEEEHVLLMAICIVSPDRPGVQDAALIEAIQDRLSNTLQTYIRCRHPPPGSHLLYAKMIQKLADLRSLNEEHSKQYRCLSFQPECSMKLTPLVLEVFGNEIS
Sequence of Retinoic acid receptor RXR-alpha (Homo sapiens) (P19793 whole entry, looked up): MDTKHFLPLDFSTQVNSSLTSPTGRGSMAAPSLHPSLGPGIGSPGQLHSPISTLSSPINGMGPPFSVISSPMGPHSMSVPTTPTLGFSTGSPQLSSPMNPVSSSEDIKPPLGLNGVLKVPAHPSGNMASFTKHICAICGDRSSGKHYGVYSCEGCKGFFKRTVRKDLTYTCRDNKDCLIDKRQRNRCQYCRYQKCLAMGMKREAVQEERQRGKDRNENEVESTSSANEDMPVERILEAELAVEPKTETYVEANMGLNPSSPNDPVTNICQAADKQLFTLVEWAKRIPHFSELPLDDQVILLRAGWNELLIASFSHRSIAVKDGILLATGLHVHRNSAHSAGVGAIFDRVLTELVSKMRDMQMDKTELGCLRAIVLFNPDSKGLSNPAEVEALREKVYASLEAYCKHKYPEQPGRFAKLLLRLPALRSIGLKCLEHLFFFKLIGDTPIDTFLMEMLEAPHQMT
Sequence of Peroxisome proliferator-activated receptor delta (Homo sapiens) (Q03181 whole entry, looked up): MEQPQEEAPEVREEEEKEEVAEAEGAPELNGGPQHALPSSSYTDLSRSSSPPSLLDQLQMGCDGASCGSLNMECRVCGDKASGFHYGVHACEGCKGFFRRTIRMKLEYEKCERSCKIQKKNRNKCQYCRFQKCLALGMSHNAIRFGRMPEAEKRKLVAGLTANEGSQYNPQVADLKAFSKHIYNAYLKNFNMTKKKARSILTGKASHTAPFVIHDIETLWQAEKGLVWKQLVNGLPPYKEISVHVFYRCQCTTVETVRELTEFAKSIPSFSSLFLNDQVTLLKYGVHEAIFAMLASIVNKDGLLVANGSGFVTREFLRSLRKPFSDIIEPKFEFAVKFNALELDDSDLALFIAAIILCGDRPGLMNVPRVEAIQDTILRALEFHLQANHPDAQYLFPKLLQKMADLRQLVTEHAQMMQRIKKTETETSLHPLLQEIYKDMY
Sequence of Bile acid receptor (Homo sapiens) (Q96RI1 whole entry, looked up): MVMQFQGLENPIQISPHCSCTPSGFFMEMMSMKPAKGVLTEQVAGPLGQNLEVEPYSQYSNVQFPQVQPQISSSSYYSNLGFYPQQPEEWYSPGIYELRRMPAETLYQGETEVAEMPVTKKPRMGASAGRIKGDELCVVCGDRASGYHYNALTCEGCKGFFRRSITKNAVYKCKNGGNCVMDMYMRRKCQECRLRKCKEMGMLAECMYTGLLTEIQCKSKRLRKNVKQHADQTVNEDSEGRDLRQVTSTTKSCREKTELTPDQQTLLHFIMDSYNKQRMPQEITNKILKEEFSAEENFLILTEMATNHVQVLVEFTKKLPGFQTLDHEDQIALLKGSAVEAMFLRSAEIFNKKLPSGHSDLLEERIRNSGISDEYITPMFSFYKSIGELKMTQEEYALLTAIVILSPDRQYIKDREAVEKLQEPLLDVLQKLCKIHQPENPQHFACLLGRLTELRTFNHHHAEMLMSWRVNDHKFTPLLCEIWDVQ

C[N+]1(CCF)[C@@H]2CC[C@H]1CC(OC(=O)C(O)(c1ccccc1)c1ccccc1)C2 (some centres not stated)
inactive: Potency [1] | Potency [2] | Potency [3] | Potency [4] | Potency [5] | outcome [6] | Potency [7] | outcome [8] | Potency [9] | Potency [10] | Potency [11] | Potency [12] | Potency [13] | Potency [14] | Potency [15] | Potency [16] | Potency [17] | Potency [18] | Potency [19]

COCc1cnc(C2=NC(C)(C(C)C)C(=O)N2)c(C(=O)O)c1 (configuration not stated)
inactive: Potency [1] | outcome [20] | Potency [2] | Potency [5] | outcome [6] | Potency [7] | outcome [8] | Potency [9] | Potency [10] | Potency [12] | Potency [13] | Potency [14] | Potency [15] | Potency [16] | Potency [17] | Potency [18] | Potency [19]

Nc1c(Br)cc(Br)c2c1C(=O)c1ccccc1C2=O
inactive: Potency [1] | outcome [20] | Potency [2] | Potency [3] | Potency [7] | outcome [8] | Potency [9] | Potency [10] | Potency [11] | Potency [12] | Potency [13] | Potency [14] | activity, negative = cytotoxicity [15] -2.6% [at 19 µM] | activity change, negative = inhibition [16] 13.2% [at 19 µM] | viability change, negative = cytotoxic [17] 1.64% [at 15.8 µM] | activation [18] 0.821% [at 15.8 µM] | activation [19] 1.05% [at 15.8 µM]

C=C(C)C(=O)OCCCCOC(=O)C(=C)C
inactive: Potency [1] | outcome [20] | Potency [2] | Potency [3] | Potency [5] | Potency [7] | outcome [8] | Potency [10] | Potency [12] | Potency [13] | Potency [14] | Potency [15] | Potency [16] | Potency [17] | Potency [18] | Potency [19]

C1CCNCC1
inactive: Potency [1] | Potency [2] | Potency [3] | Potency [5] | Potency [7] | outcome [8] | Potency [9] | Potency [10] | Potency [12] | Potency [13] | Potency [14] | Potency [15] | Potency [16] | Potency [17] | Potency [18] | Potency [19]

Cc1nc(N(C)C)nc(OC(=O)N(C)C)c1C
inactive: Potency [1] | outcome [20] | Potency [2] | Potency [3] | Potency [5] | outcome [6] | Potency [7] | outcome [8] | Potency [9] | Potency [10] | Potency [11] | Potency [12] | Potency [13] | Potency [14] | Potency [15] | Potency [16] | Potency [17] | Potency [18] | Potency [19]

Clc1ccccc1
inactive: Potency [1] | outcome [20] | Potency [5] | Potency [7] | outcome [8] | Potency [10] | Potency [12] | Potency [13] | Potency [14] | Potency [15] | Potency [16] | Potency [17] | Potency [18] | Potency [19]

CN(C1CCCCC1)C1CCCCC1
inactive: Potency [1] | Potency [2] | Potency [3] | Potency [5] | Potency [7] | outcome [8] | Potency [9] | Potency [10] | Potency [11] | Potency [12] | Potency [13] | Potency [14] | Potency [15] | Potency [16] | Potency [17] | Potency [18] | Potency [19]

CCSCc1ccccc1OC(=O)NC
inactive: Potency [1] | outcome [20] | Potency [3] | Potency [5] | outcome [6] | Potency [7] | outcome [8] | Potency [9] | Potency [10] | Potency [11] | Potency [12] | Potency [13] | Potency [14] | Potency [15] | Potency [16] | Potency [17] | Potency [18] | Potency [19]

C=CCc1ccccc1O
inactive: Potency [1] | Potency [2] | Potency [3] | Potency [4] | Potency [5] | outcome [6] | Potency [7] | outcome [8] | Potency [9] | Potency [10] | Potency [11] | Potency [12] | Potency [13] | Potency [14] | Potency [15] | Potency [16] | Potency [17] | Potency [18] | Potency [19]

CCCCCl
inactive: Potency [1] | outcome [20] | Potency [2] | Potency [3] | Potency [4] | Potency [5] | outcome [6] | outcome [8] | Potency [10] | Potency [11] | Potency [12] | Potency [13] | Potency [14] | Potency [15] | Potency [16] | Potency [17] | Potency [18] | Potency [19]

CC(C)CCON=O
inactive: Potency [1] | Potency [2] | Potency [3] | Potency [5] | Potency [7] | outcome [8] | Potency [10] | Potency [12] | Potency [13] | Potency [14] | Potency [15] | Potency [16] | Potency [17] | Potency [18] | Potency [19]

O=S(=O)(c1ccccc1)c1ccccc1
inactive: Potency [1] | outcome [20] | Potency [3] | Potency [4] | Potency [5] | Potency [7] | outcome [8] | Potency [10] | Potency [11] | Potency [12] | Potency [13] | Potency [14] | Potency [15] | Potency [16] | Potency [17] | Potency [18] | Potency [19]

CON(C)C(=O)Nc1ccc(Cl)cc1
inactive: Potency [1] | outcome [20] | Potency [2] | Potency [3] | Potency [5] | outcome [6] | Potency [7] | outcome [8] | Potency [9] | Potency [10] | Potency [12] | Potency [13] | Potency [14] | Potency [15] | Potency [16] | Potency [17] | Potency [18] | Potency [19]

CC(C)(c1ccccc1)c1cc(-n2nc3ccccc3n2)c(O)c(C(C)(C)c2ccccc2)c1
inactive: Potency [1] | outcome [20] | Potency [2] | Potency [3] | Potency [5] | Potency [7] | outcome [8] | Potency [9] | Potency [10] | Potency [11] | Potency [12] | Potency [13] | Potency [14] | Potency [15] | Potency [16] | Potency [17] | Potency [18] | Potency [19]

O=C(O)c1cc(Cl)ccc1Cl
inactive: Potency [1] | outcome [20] | Potency [2] | Potency [3] | Potency [4] | Potency [5] | outcome [6] | Potency [7] | outcome [8] | Potency [9] | Potency [10] | Potency [12] | Potency [13] | Potency [14] | Potency [15] | Potency [16] | Potency [17] | Potency [18] | Potency [19]
